In PubChem BioAssay (EPA / NIEHS):
The source made the active and inactive calls. Rule for the calls: active = hit-call score of the fitted dose curve at least 0.9, where 1 is the maximum; inactive = score below 0.9.

Key:
[1] = target: CCAAT/enhancer-binding protein beta (Homo sapiens) (UniProt P17676); experiment: ATG_C_EBP_CIS: Attagene CIS-FACTORIAL HepG2 Assay for human CCAAT/Enhancer Binding Protein (C/EBP) beta (AID 2282927); conditions: HepG2 Attagene cis-factorial transcription factor reporter; actives raise or lower the signal
In short: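 Changes in reporter mRNA, rather than exogenous chimeric receptor activity, reflect native C/EBP signalling in transfected HepG2 cells dosed for 24 h; transcripts are detected by RT-PCR and capillary electrophoresis.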

[2] = ATG_CMV_CIS: Attagene CIS-FACTORIAL HepG2 Assay for human CMV (Internal Marker) (AID 2282928); conditions: HepG2 CMV promoter reporter, transcription factor profiling; actives raise or lower the signal;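 note: endpoint acts as a background internal control marker rather than a target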
In short: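 Readout: fluorescent reporter cDNA fragments separated by capillary electrophoresis after RT-PCR and HpaI cut. Cells: HepG2 carrying transfected cis-promoter reporter constructs, dosed 24 h. Endpoint serves as background internal-marker control, fit bidirectionally versus DMSO.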

[3] = ATG_DR4_LXR_CIS: Attagene CIS-FACTORIAL HepG2 Assay for human Liver X Receptor (LXR), DR4 submotif (AID 2282929); conditions: HepG2 Attagene DR4 cis-reporter, mRNA transcription; actives raise or lower the signal
In short: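 DR4 cis-reporter in HepG2, 24 h exposure. Detection: RT-PCR, 6-FAM labelling, CE fragment analysis. Endpoint fitted bidirectionally, DMSO = baseline.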

[4] = ATG_AP_1_CIS: Attagene CIS-FACTORIAL HepG2 Assay for human Activator Protein 1 (AP-1) (AID 2282931); conditions: HepG2 Attagene cis-factorial AP-1 reporter mRNA; actives raise or lower the signal
In short: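 Cis-regulated reporter units transiently expressed in HepG2 report endogenous transcription-factor activity. Signal: reporter mRNA at 24 h, via RT-PCR and fluorescent capillary electrophoresis. Endpoint derived by bidirectional fitting, DMSO as negative control.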

[5] = ATG_AP_2_CIS: Attagene CIS-FACTORIAL HepG2 Assay for human Activator Protein 2 (AP-2) (AID 2282932); conditions: HepG2 AP-2 cis-reporter, Attagene transcription factor profiling; actives raise or lower the signal
In short: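 Endogenous transcription factor activity is reported through transfected multiplex reporter constructs in HepG2, after 24 h of compound exposure. Transcripts were quantified by RT-PCR and capillary electrophoresis of fluorescent fragments. Bidirectional fit against DMSO.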

[6] = ATG_BRE_CIS: Attagene CIS-FACTORIAL HepG2 Assay for human Bone Morphogenetic Protein (BMP) Response Element (BRE) (AID 2282933); conditions: HepG2 BMP response element reporter, Attagene transcription factor profiling; actives raise or lower the signal
In short: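 HepG2 cells transiently transfected with CIS reporter units (endogenous TF activity, BMP response element), dosed 24 h. Reporter mRNA quantified by RT-PCR, fluorescent labelling and capillary electrophoresis; bidirectional fit vs DMSO baseline.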

[7] = target: Aryl hydrocarbon receptor (Homo sapiens) (UniProt P35869); experiment: ATG_Ahr_CIS: Attagene CIS-FACTORIAL HepG2 Assay for human Aryl Hydrocarbon Receptor (Ahr) (AID 2282930); conditions: HepG2 AhR cis-factorial reporter transcription; actives raise or lower the signal
In short: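 HepG2, transient MRTU (cis) transfection, 24 h exposure. RNA → cDNA → PCR → 6-FAM primer extension → HpaI 2 h 37 C → CE. Fit: bidirectional, DMSO baseline.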

[8] = target: Retinoic acid receptor alpha (Homo sapiens) (UniProt P10276); experiment: ATG_DR5_RAR_CIS: Attagene CIS-FACTORIAL HepG2 Assay for human Retinoic Acid Receptor Alpha (RARE), DR5 submotif (AID 2282934); conditions: HepG2 Attagene cis-factorial RARE DR5 reporter, mRNA; actives raise or lower the signal
In short: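 HepG2, transient cis-reporter transfection, 24 h exposure. mRNA readout: RT-PCR, FAM label, HpaI cut, capillary electrophoresis. DMSO baseline, gain/loss fitting.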

Measured: AC50

Aryl hydrocarbon receptor (Homo sapiens), sequence (P35869 whole entry, looked up): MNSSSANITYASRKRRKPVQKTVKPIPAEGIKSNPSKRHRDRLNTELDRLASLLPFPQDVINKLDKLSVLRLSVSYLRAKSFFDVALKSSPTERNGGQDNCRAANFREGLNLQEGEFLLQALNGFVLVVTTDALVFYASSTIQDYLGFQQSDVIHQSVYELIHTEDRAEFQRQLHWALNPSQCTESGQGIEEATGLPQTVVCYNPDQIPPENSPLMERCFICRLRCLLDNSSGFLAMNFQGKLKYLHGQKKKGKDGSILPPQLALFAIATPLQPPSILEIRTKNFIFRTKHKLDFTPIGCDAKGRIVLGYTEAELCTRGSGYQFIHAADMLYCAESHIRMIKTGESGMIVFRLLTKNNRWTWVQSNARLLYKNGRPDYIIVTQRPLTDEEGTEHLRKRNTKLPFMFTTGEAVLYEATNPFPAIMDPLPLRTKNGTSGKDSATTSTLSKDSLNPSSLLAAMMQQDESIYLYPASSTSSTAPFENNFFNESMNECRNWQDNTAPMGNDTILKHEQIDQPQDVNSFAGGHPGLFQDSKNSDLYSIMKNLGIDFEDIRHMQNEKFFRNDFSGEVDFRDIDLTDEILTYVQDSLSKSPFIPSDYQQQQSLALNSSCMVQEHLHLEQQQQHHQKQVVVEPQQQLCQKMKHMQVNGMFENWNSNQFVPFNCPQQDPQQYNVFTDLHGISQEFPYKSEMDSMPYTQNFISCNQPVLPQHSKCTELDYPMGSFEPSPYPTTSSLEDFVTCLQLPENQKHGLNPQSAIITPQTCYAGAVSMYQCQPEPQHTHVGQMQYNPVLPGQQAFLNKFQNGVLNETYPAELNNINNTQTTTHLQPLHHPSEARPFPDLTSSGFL
CCAAT/enhancer-binding protein beta (Homo sapiens), sequence (P17676 whole entry, looked up): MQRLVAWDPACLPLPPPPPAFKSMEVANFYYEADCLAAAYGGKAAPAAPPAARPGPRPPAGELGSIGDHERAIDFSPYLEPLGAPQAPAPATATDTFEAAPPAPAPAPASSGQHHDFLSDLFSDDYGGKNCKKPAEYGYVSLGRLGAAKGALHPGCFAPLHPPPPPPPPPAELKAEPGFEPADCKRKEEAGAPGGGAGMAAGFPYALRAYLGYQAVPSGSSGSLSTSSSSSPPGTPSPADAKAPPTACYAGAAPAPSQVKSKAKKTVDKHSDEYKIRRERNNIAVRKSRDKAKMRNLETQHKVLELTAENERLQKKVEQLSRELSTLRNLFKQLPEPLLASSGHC
Retinoic acid receptor alpha (Homo sapiens), sequence (P10276 whole entry, looked up): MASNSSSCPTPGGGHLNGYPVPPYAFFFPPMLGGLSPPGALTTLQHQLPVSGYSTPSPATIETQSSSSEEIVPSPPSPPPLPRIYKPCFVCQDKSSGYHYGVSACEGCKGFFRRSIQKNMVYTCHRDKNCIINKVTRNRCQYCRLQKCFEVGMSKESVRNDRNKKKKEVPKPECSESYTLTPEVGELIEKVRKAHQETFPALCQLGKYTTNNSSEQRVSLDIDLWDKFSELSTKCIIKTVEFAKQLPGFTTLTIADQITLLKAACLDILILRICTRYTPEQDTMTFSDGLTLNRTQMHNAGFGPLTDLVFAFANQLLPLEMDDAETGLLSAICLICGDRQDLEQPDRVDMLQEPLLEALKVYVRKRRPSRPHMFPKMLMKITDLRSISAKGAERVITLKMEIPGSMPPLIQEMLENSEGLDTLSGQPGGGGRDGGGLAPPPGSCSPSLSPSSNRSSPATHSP

CCOC(=O)COC(=O)c1ccccc1C(=O)OCC
not listed: [7] | [8]
inactive: all other assays above

CC(C)CCOC(=O)CC(C)C
inactive: [1] | [3] | [7] | [4] | [5]

CCCCCCCCOC(=O)c1ccc(O)cc1
not listed: [7]
inactive: all other assays above

OC[C@H]1O[C@@H](O[C@H]2[C@H](O)[C@@H](O)[C@H](O)O[C@@H]2CO)[C@H](O)[C@@H](O)[C@H]1O
inactive: [1] | [2] | [3] | [5] | [8]

O=C(OCc1ccccc1)c1ccccc1O
active: [2] 64.1 µM | [3] 55.1 µM | [7] 61.9 µM | [4] 111 µM | [6] 133 µM
inactive: [1] | [5] | [8]

C=C(C)C(=O)OCCC(C)OC(=O)C(=C)C (centres undefined)
not listed: [7]
inactive: all other assays above

O=S1(=O)CC=CC1
inactive: all assays above

CC(C)(C)c1cccc(O)c1
inactive: all assays above

Nc1ccc(N)c([N+](=O)[O-])c1
active: [2] 77.1 µM [middle of 5 runs] | [7] 3.14 µM [middle of 5 runs]
not listed: [4]
inactive: all other assays above

CCO[Si](CC)(OCC)OCC
active: [3] 155 µM
not listed: [1]
inactive: all other assays above

CC1=C(C=O)C(C)(C)CCC1
inactive: [1] | [2] | [3] | [5] | [6]

COc1ccccc1NC(=O)CC(C)=O
active: [7] 34.8 µM
not listed: [4]
inactive: all other assays above

CCCCCCCCCO
not listed: [7]
inactive: all other assays above

O=C(O)c1ccco1
not listed: [2] | [8]
inactive: all other assays above

O=c1cc(-c2ccc(O)cc2)oc2cc(O)cc(O)c12
inactive: [7] | [5] | [8]
active: [1] 16.8 µM | [2] 6.31 µM | [3] 7.83 µM | [4] 64.3 µM

CC(=O)CCC=C(C)CCC=C(C)C
not listed: [8]
inactive: all other assays above

CC12CCC(C1)C(C)(C)C2O (centres undefined)
not listed: [7]
inactive: all other assays above

C1COCO1
not listed: [7] | [8]
inactive: all other assays above

CC/C=C\C#N
not listed: [4] | [8]
inactive: all other assays above

CCCCC(CC)COCCO (centres undefined)
active: [7] 19.8 µM
not listed: [1] | [8]
inactive: all other assays above

CC(=O)N(C)C
inactive: [1] | [2] | [3] | [5] | [8]

CC/C=C\CCCCO
not listed: [4] | [8]
inactive: all other assays above

NC(N)=NC(N)=NCCc1ccccc1
active: [6] 36.4 µM
not listed: [4]
inactive: all other assays above

N=C1N=C(N)c2ccccc21
active: [3] 100 µM
not listed: [7] | [8]
inactive: all other assays above

NCCN1CCNCC1
not listed: [6]
inactive: all other assays above

CCCCOCCOCCOCCO
not listed: [4] | [6]
inactive: all other assays above

Cc1ccccc1S
inactive: [1] | [5] | [6]
active: [3] 75.5 µM | [4] 36.6 µM

CCCCOCCOCCO
not listed: [4]
inactive: all other assays above

c1ccc(Sc2ccccc2)cc1
inactive: all assays above

O=C(O)C1=NN(c2ccc(S(=O)(=O)O)cc2)C(=O)C1
not listed: [2]
inactive: all other assays above

O=C(O)CS
inactive: all assays above
